Source: the supplement of paper PMC4188521

The targets below were run with CCc1cnn2c(NCc3ccc[n+]([O-])c3)cc(N3CCCC[C@H]3CCO)nc12 [dinaciclib] (assay: cell viability remaining relative to DMSO control; higher = less cytotoxic (more viable cells)). Conditions: 100 nM; 24 h.
Method: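 Solid tumor cell lines were treated with dinaciclib (100 nM) for 24 hr. Viability was measured by CellTiter-Glo ATP luminescence and expressed as % of DMSO-treated control wells (mean of 2-6 plates, triplicate wells per plate).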

Row | Target | cell viability remaining
1 | G361 | 4.9%
2 | HT29 | 57.8%
3 | SNGM | 98.3%
4 | CAL54 | 78.9%
5 | SKBR3 | 51.1%
6 | HUPT4 | 9.8%
7 | HCC1428 | 19.7%
8 | H460 | 52.2%
9 | CHL1 | 3.1%
10 | A204 | 40.8%
11 | OV56 | 59.1%
12 | SW1783 | 72.9%
13 | MDAMB468 | 29.1%
14 | OV90 | 99.8%
15 | HEC6 | 57.7%
16 | OAW28 | 63.1%
17 | SKNFI | 24.1%
18 | HS934T | 124%
19 | COLO201 | 67.8%
20 | RL952 | 33.4%

Row | Target | cell viability remaining
21 | OAW42 | 44.2%
22 | C32 | 83%
23 | SW1271 | 80.7%
24 | SNU5 | 69.5%
25 | JIMT1 | 66.2%
26 | COLO684 | 85.6%
27 | MCAS | 82.8%
28 | SAOS2 | 32.2%
29 | MALME3M | 54.4%
30 | EFE184 | 93.1%
31 | SW948 | 72.6%
32 | H2122 | 48.2%
33 | HCC827 | 67.9%
34 | HS852T | 54.3%
35 | SKMEL28 | 56.2%
36 | YAPC | 56.3%
37 | LOVO | 88.9%
38 | DETROIT562 | 34.6%
39 | TOV112D | 16%
40 | HS294T | 52.6%
